# The whole screen tested about 1,100 compounds, of which about 390 (35%) were called active. About 30% were inconclusive and are not listed. The call rests on the fitted dose curve; in most records, active means well fitted inhibition curve with a large enough effect; inconclusive means small, poorly fitted or top-dose-only effect; inactive means flat fitted curve, though single readings scatter. This is one part of the list.
# Target: Luciferin 4-monooxygenase (Photinus pyralis) (UniProt P08659)
# Assay: qHTS of Nrf2 Activators: Hit Validation in Secondary FLuc Assay; further: nearly all actives have a fitted effect of over 65% in size
# Conditions: firefly luciferase inhibition counter-screen, luminescence; series mostly up to 57.5 µM; activity, negative = inhibition: at the top concentration
# Outline: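 Counter-screen on purified firefly luciferase with ATP and D-luciferin at Km concentrations; compounds flagged if they inhibit the enzyme, indicating possible reporter stabilization rather than ARE activation.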
# On the % scale 0 is the no-effect control and ±100 the full control effect; potency means the concentration at half of the fitted maximal effect.
SMILES,"activity, negative = inhibition",Potency
c1ccc(-c2nc3c4ccccc4ccn3c2Cc2ccsc2)cc1,–,1.51 µM (active)
c1ccc(CSc2nccc(-c3ccco3)n2)cc1,–,12 µM (active)
N#Cc1c(-c2ccco2)cc(-c2ccc(F)cc2)nc1N,–,5.36 µM (active)
Cc1c(Nc2nc3ccccc3n3cnnc23)cccc1[N+](=O)[O-],0.0637% (inactive),–
Cc1cc(=O)oc2cc(NC(=O)c3ccccc3Cl)ccc12,–,5.36 µM (active)
CCCc1nc([N+](=O)[O-])c(S(=O)(=O)c2ccccc2)n1CC(C)C,-3.37% (inactive),–
Oc1ccc(NCc2cccc(OCc3ccc(F)cc3)c2)cc1,–,3.38 µM (active)
COc1cc2c(cc1NC(=O)c1ccco1)CCCC2,–,7.57 µM (active)
COC(=O)C1=C(C)N(c2ccc(Br)cc2)C(=O)/C1=C\c1ccco1,-25.3% (inactive),–
Cc1noc(C)c1-c1ccc2ncnc(NCC3CCCCN3C)c2c1 (stereo unspecified),8.17% (inactive),–
Cc1ccc(C)c(-c2nnc(NC(=O)c3ccc([N+](=O)[O-])o3)o2)c1,-24.8% (inactive),–
COc1ccc(/C(N)=N/OC(=O)c2cccc([N+](=O)[O-])c2)cc1,–,1.51 µM (active)
Nc1c(C(=O)c2cccs2)oc2ccccc12,–,9.53 µM (active)
Oc1ccc2ccccc2c1/C=C/c1ccc2c(Br)cc(Br)c(O)c2n1,–,10.7 µM (active)
CC(C)(C)c1csc(NC(=O)CCS(=O)(=O)c2ccc(F)cc2)n1,-18.9% (inactive),–
CC(C)N1C/C(=C/c2cccnc2)C(=O)/C(=C/c2cccnc2)C1,-1.87% (inactive),–
CC1(C)C2C/C(=N\O)C(C)(/[N+]([O-])=C/c3cccc([N+](=O)[O-])c3)CC21 (stereo unspecified),2.48% (inactive),–
O=C(NCC1CCCO1)c1ccc([N+](=O)[O-])o1 (stereo unspecified),-0.921% (inactive),–
N/C(=N\OC(=O)/C=C/c1ccccc1)c1cccnc1,–,5.36 µM (active)
c1ccc(-c2nnc(-c3ccccc3)o2)cc1,–,1.9 µM (active)
CC1(C)CC[C@]2(C(=O)n3ccnc3)CC[C@]3(C)[C@H](C(=O)C=C4[C@@]5(C)C=C(C#N)C(=O)C(C)(C)[C@@H]5CC[C@]43C)[C@@H]2C1,–,0.478 µM (active)
Cn1c(/C(C#N)=C(\O)c2cc(Cl)sc2Cl)nc2ccccc21,-24.2% (inactive),–
O=C(/C=C/c1ccccc1Cl)Nn1cnc2ccccc2c1=O,-25.3% (inactive),–

SMILES,"activity, negative = inhibition",Potency
Cc1ncc(N=Nc2ccccc2)c(-c2ccccc2)n1,-19.4% (inactive),–
O=C(O)c1ccc2c(=O)n3c(nc2c1)/C(=C/c1cccc(Cl)c1Cl)CC3,-29.6% (inactive),–
Cc1sc2ncnc(SCc3ccco3)c2c1C,-5.64% (inactive),–
NC(=O)c1nc(Nc2ccccc2)sc1NC(=O)c1ccccc1Br,-28.1% (inactive),–
CCOC(=O)c1ccc(NC(=O)c2nc(S(=O)(=O)Cc3ccccc3)ncc2Cl)cc1,–,1.69 µM (active)
COc1cc(OC)c(NC(=O)c2ccco2)cc1Cl,-28.1% (inactive),–
Nc1c(Cl)c(Cl)nc(C(=O)N/N=C/c2ccco2)c1Cl,-5.24% (inactive),–
COc1cccc(NC(=O)c2nc(SC)ncc2Cl)c1,-0.657% (inactive),–
CN1C2CCC1/C(=C\c1ccccc1)C(=O)/C2=C\c1ccccc1,-3.98% (inactive),–
CSc1ccc(-c2cc(=O)c3ccccc3o2)cc1,–,1.2 µM (active)
COC(CN(C(=O)CCl)C(C(=O)NC1CCCCC1)c1ccccc1C)OC (stereo unspecified),-0.975% (inactive),–
O=C(/C=C/c1ccc2c(c1)OCO2)c1ccc(O)cc1O,–,1.9 µM (active)
Cc1cc(C(=O)Nc2cc(Br)ccc2O)on1,-27.5% (inactive),–
Nc1ccccc1N1C(=O)c2cccc3cccc(c23)C1=O,-18.6% (inactive),–
Cc1ccccc1C(=O)Nc1nc2c(C)csc2c(=O)s1,-24% (inactive),–
COc1cccc(-c2nc(-c3ccccc3)no2)c1,–,0.151 µM (active)
CC(=NNc1ccc2ccccc2n1)c1ccccc1O,–,0.0169 µM (active)
O=C(Nc1ncnc2sc3c(c12)CCC3)c1ccco1,0.673% (inactive),–
CC(C)(C)SCCNC(=O)/C=C/c1cccc([N+](=O)[O-])c1,-23.6% (inactive),–
Cc1ccc(Cc2c(-c3ccco3)nc3c(C)cc(Br)cn23)cc1,–,5.36 µM (active)
COc1ccccc1C=Cc1ccnc2ccccc12,–,5.36 µM (active)
N/C(=N\OC(=O)c1cc(Cl)ccc1Cl)c1ccncc1,–,15.1 µM (active)
O=[N+]([O-])c1cccc(/C=C/c2ccccn2)c1,–,10.7 µM (active)

SMILES,"activity, negative = inhibition",Potency
Cc1ccc(NC(=O)CC2S/C(=N/N=C/c3ccco3)NC2=O)cc1Cl (stereo unspecified),-8.08% (inactive),–
COc1ccc(S(=O)(=O)NCCc2csc3nc(-c4ccc(Cl)cc4)nn23)cc1C,-6.04% (inactive),–
Clc1nc(NCc2ccco2)nc(N2CCCCC2)n1,-3.37% (inactive),–
c1ccc2nc3c(ccc4ccccc43)cc2c1,–,1.35 µM (active)
Clc1ccc2c(NCc3ccccn3)ncnc2c1,-0.91% (inactive),–
CC1=NC(=O)C(N=Nc2cccc(O)c2)N1c1ccccc1 (stereo unspecified),–,3.79 µM (active)
Cn1c(=O)c(C(=O)NNC(=O)c2ccccc2F)c(O)c2ccccc21,-25.6% (inactive),–
O=[N+]([O-])c1cccc(-c2nc(-c3ccccn3)no2)c1,–,1.9 µM (active)
COc1ccc(Cl)cc1C(=O)O/N=C(\N)c1ccccn1,–,10.7 µM (active)
COc1ccc(OC)c(/C=C2\SC(=S)N(Cc3cccnc3)C2=O)c1,-23.6% (inactive),–
Cc1csc(NC(=O)c2cc(-c3ccco3)nc3ccccc23)n1,–,5.36 µM (active)
O=[N+]([O-])c1cc(-c2nc(-c3ccccc3)no2)ccc1NCc1cccnc1,–,4.78 µM (active)
N#C/C(=C\c1c(Oc2ccc(Cl)cc2)nc2ccccn2c1=O)C(=O)NC1CCS(=O)(=O)C1 (stereo unspecified),-26.8% (inactive),–
Cc1ccc(S(=O)(=O)c2nc(S(C)(=O)=O)sc2N2CCC(O)CC2)cc1,-0.609% (inactive),–
C/C(=N\NC(=O)c1c[nH]c2ccccc12)c1ccco1,–,7.57 µM (active)
COc1ccc2c(c1)Cc1c-2cc(Br)c(N)c1Br,-19.8% (inactive),–
Cn1c(SCC(=O)N/N=C/C=C\c2ccccc2[N+](=O)[O-])nc2ccccc21,-28.9% (inactive),–
Cc1ccc(NC(=O)c2ccc([N+](=O)[O-])s2)cc1S(=O)(=O)N1CCOCC1,-3.39% (inactive),–
CN1CCN(S(=O)(=O)c2ccc(Sc3nnnn3-c3ccccc3)c([N+](=O)[O-])c2)CC1,-15.7% (inactive),–
CCCn1c(-c2cccs2)nc2nc3ccccc3nc21,–,12 µM (active)
COc1ccc(N(CCCN2C(=O)c3cccc4cccc(c34)C2=O)C(=O)c2ccncc2)cc1,-1.09% (inactive),–
Cc1cccc(C)c1NC(=S)NC(=O)c1cccc(Cl)c1,-4.09% (inactive),–
O=C(C=Cc1ccccc1Cl)c1ccccc1,–,0.953 µM (active)

SMILES,"activity, negative = inhibition",Potency
CCn1c(/C=C/c2ccccc2)nc2ccccc2c1=O,-25.2% (inactive),–
O=C(NCCc1c[nH]c2ccccc12)c1ccc([N+](=O)[O-])o1,-26.1% (inactive),–
COC(=O)c1scc(C)c1NC(=O)c1ccc(Cl)cc1,5.2% (inactive),–
O=C(Nc1ccccc1[N+](=O)[O-])C1COc2ccccc2O1 (stereo unspecified),–,3.01 µM (active)
COn1c(=O)c(-c2cccc(Br)c2)[n+]([O-])c2ccccc21,1.19% (inactive),–
O=C1S/C(=C\C=C\c2ccco2)C(=O)N1c1ccc(O)cc1,–,9.53 µM (active)
O=C(Nc1ccc(Br)c(Cl)c1)c1ccco1,–,5.36 µM (active)
COc1cc(/C=N/Nc2nc3ccccc3s2)ccc1OC(=O)c1ccccc1F,–,5.36 µM (active)
Cc1cc(C)c(C#N)c(SCC(=O)c2cccs2)n1,–,12 µM (active)
O=C(Nc1nc(=O)c2ccccc2s1)c1ccccc1,–,1.07 µM (active)
Cc1cc(=O)oc2c(C(=O)/C=C/c3ccccc3)c(O)ccc12,2.7% (inactive),–
COc1ccc(OC)c(C(=O)Nc2c(O)ccc3ccccc23)c1,–,15.1 µM (active)
CCn1ncc(Br)c1C(=O)Nc1cc([N+](=O)[O-])ccc1C,-0.338% (inactive),–
CNc1ccc(Br)cc(C(=O)/C=C/c2cccc(Cl)c2Cl)c1=O,–,4.78 µM (active)
Cc1cccc(-c2nnc(-c3cccc4ccccc34)o2)c1,–,0.675 µM (active)
Clc1ccc(/C=N/Nc2nnc(Cl)c3ccccc23)cc1,–,0.338 µM (active)
CSc1ccccc1NC(=O)c1cc(-c2cccs2)on1,–,3.38 µM (active)
O=C(Nc1ccc2ccccc2c1)c1ccc(Br)o1,–,1.2 µM (active)
Fc1ccccc1-c1nc(-c2ccc(Cl)cc2)no1,–,0.478 µM (active)
O=C(CSc1nccc(-c2cccs2)n1)Nc1ccc(F)c(Cl)c1,0.686% (inactive),–
O=C(COc1cccnc1[N+](=O)[O-])Nc1cccc2ccccc12,2.44% (inactive),–
O=C(Nc1nc2ccsc2c(=O)s1)c1ccco1,–,10.7 µM (active)
C=CCc1cccc(C=Nc2cc(Br)ccc2O)c1O,-4.76% (inactive),–

SMILES,"activity, negative = inhibition",Potency
O=c1cc(-c2cccc(Br)c2)oc2cccc(O)c12,-4.58% (inactive),–
COC(=O)c1cc(S(=O)(=O)C(C)C)c(S(C)=O)s1 (stereo unspecified),1.94% (inactive),–
CCOC(=O)c1c(NC(=O)/C=C/c2ccc(C)o2)sc(C)c1C,–,13.5 µM (active)
CC1(C)C(=O)OC(/C=C/c2cccc([N+](=O)[O-])c2)C(C)(C)C1=O (stereo unspecified),1.52% (inactive),–
[O-][n+]1onc2c3ccnnc3ccc21,-2.23% (inactive),–
O=C(N/N=C/C=C/c1ccco1)c1cccc([N+](=O)[O-])c1,-19.3% (inactive),–
C/C(=N\NC(=O)COc1ccccc1[N+](=O)[O-])c1cccs1,–,9.53 µM (active)
Cc1ccc2nsnc2c1NC(=S)NC(=O)c1ccco1,-3.95% (inactive),–
Clc1cccc(Cc2c(-c3ccco3)nc3c4ccccc4ccn23)c1,–,1.9 µM (active)
COc1ccc(Br)cc1/C=N/Nc1ccccn1,-22.8% (inactive),–
Cc1ccc2nc(/C(C#N)=C\c3ccc([N+](=O)[O-])o3)[nH]c2c1,–,8.49 µM (active)
CSc1ccc(C2NN=C(c3ccccc3)S2)cc1 (stereo unspecified),–,0.0426 µM (active)
Fc1cccc(Cc2c(-c3ccco3)nc3ccc(Br)cn23)c1,–,5.36 µM (active)
O=C(NC(=S)Nc1cc(C(F)(F)F)ccc1Cl)c1ccccc1,-18.4% (inactive),–
Cc1ccc(S(=O)(=O)c2nc(S(C)(=O)=O)sc2N2CCC3(CC2)OCCO3)cc1,0.757% (inactive),–
COc1ccc(Cl)cc1C(=O)O/N=C(\N)c1ccc(Cl)cc1,–,9.53 µM (active)
O=C(Nc1cccc([N+](=O)[O-])c1)Nc1cccs1,–,10.7 µM (active)
CC(C)OC(=O)c1cn(-c2ccccc2)nc1-c1ccco1,–,6.75 µM (active)
Clc1ccc(-c2nnc(-c3cccc4ccccc34)o2)cc1,–,1.35 µM (active)
